Here are results for 47 compounds from PubChem BioAssay AID2685 (National Center for Advancing Translational Sciences (NCATS), 2010).

Structures are written as SMILES. The campaign covered roughly 320,000 compounds. About 2,100 (0.66%) were called active. About 53% were inconclusive and are not listed. The call rests on the fitted dose curve; in most records, active means well fitted inhibition curve with a large enough effect in the signal ratio, with a control signal flat (not every such curve was filed as active); inconclusive means small, poorly fitted or top-dose-only effect, or effect the other way, or a change in a side signal; inactive means flat fitted curve, though single readings scatter; the % refers to the signal ratio. The sample as a whole holds a higher share of actives than the screen did.
Potency means the concentration at half of the fitted maximal effect.

The assay can be described thus: qHTS Assay for Lipid Storage Modulators in Drosophila S3 Cells.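 On cell number change: cells counted by Cell Tracker Red CMTPX staining in the red channel.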 On lipid storage change, negative = inhibition: on the % scale 0 is the no-effect control and ±100 the full control effect. Conditions: BODIPY lipid droplet fluorescence, 18-24 h, cells fed with added oleic acid; cell number change: measured here: cell count max response; series mostly up to 46.1 µM; lipid storage change, negative = inhibition: at the top concentration. An outline of the steps: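 Laser-scanning cytometry quantifies lipid droplet accumulation (500–530 nm total intensity; droplet/cell object ratio) in oleic acid-fed (400 uM added) Drosophila S3 cells treated with a concentration series. 20 uM Triacsin C defined 100% inhibition.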
On the technique in general: qHTS replaces the single test concentration by a dilution series.
As for `CC1(C(=O)NC2CCCCCCC2)CCC(=O)N1Cc1ccco1` (configuration not stated), the “lipid storage change, negative = inhibition” value is -0.266% (inactive) and the cell number change was 2.23%.
Regarding `COc1ccc(CNc2ncccn2)cc1OC`, the compound was called inactive and the cell number change stood at 2.02%.
For `CN1/C(=C\C(=O)c2cccs2)Sc2ccccc21`, the “lipid storage change, negative = inhibition” value was 24.2% (inactive) and the cell number change was 18.5%.
In the case of `COC(=O)CSc1nnc(CNS(=O)(=O)c2ccc(Cl)cc2)n1C`, the Potency was 20.6 µM (active) and the cell number change is -22.7%.
Turning to `CCc1nn(C(CC)C(=O)NCc2cccc(OC)c2OC)c(=O)c2cc3occc3n12` (configuration not stated), the Potency is 10.3 µM (active) and the cell number change is -13.5%.
Take `O=C(CNC(c1ccccc1)c1ccccc1)NCc1ccccc1Cl`: the “lipid storage change, negative = inhibition” value was -4.84% (inactive) and the cell number change is 11.7%.
With `O=C(Nc1nc2ccc([N+](=O)[O-])cc2s1)C1CCCO1` (configuration not stated), the “lipid storage change, negative = inhibition” value was 3.18% (inactive) and the cell number change is -16.8%.
With `CN(c1ccc(C(=O)N2CCCCCC2)cc1)S(=O)(=O)c1ccccc1`, the Potency was 5.17 µM (active) and the cell number change is -9.4%.
For the compound `Cc1ccc(C2=NNC(C(O)C(O)C(O)C(O)CO)S2)cc1` (configuration not stated), the Potency is 23.1 µM (active) and the cell number change is -6.96%.
As to `Cc1cc(C)c(C#N)c(Nc2ccc(F)cc2)n1`, the outcome was inactive and the cell number change is -10.5%.
Consider `CCC(C)[C@H](NC(=O)NCc1ccc(Cl)cc1)C(=O)O` (some centres not stated), for which the “lipid storage change, negative = inhibition” value was 0.0506% (inactive) and the cell number change worked out at 4.5%.
For `CC(Oc1cc2oc(=O)c3c(c2cc1Cl)CCC3)C(=O)N1C[C@H]2C[C@@H](C1)c1cccc(=O)n1C2` (some centres not stated), the “lipid storage change, negative = inhibition” value was -5.06% (inactive) and the cell number change was 18.9%.
`Cc1nccc2[nH]c(=O)c(C(=O)NC3CCCCC3C)cc12` (configuration not stated): the compound was classed as inactive and the cell number change is 3.44%.
As for `CC12CCC(=O)N1C(C(=O)NNC(=O)c1ccc(Cl)cc1)CS2` (configuration not stated), the “lipid storage change, negative = inhibition” value was -23.9% (inactive) and the cell number change is 25.5%.
With `O=C1c2ccccc2NC(c2cccc([N+](=O)[O-])c2)N1CCc1ccccc1` (configuration not stated), the Potency was 5.8 µM (active) and the cell number change was 8.73%.
As to `CC(=O)c1ccc(N2CCN(C(=O)C(=O)c3cn(CC(=O)N4CCCCCC4)c4ccccc34)CC2)cc1`, the Potency is 16.4 µM (active) and the cell number change was -13.1%.
The matching figures for `COC(=O)[C@@H](NC(=O)NCc1ccccc1F)C(C)C`: 25.9 µM (active) and -6.12%.
With `COc1ccccc1C(=O)C1CCCN(Cc2cccc3nccnc23)C1` (configuration not stated), the “lipid storage change, negative = inhibition” value was -3.26% (inactive) and the cell number change was 15%.
For `Cc1ccc(C(=O)C(OC(=O)CCC(=O)Nc2cccc(C)c2)c2ccccc2)cc1` (configuration not stated), the “lipid storage change, negative = inhibition” value is -7.6% (inactive) and the cell number change is -1.69%.
`CSc1nnc(C)c(=O)n1COC(=O)COc1ccc(Cl)cc1`: the “lipid storage change, negative = inhibition” value was 8.1% (inactive) and the cell number change is 11.4%.
Turning to `O=C(O)c1cc(-c2ccc(Cl)c(Cl)c2)n(-c2ccc(F)cc2)n1`, the “lipid storage change, negative = inhibition” value is 1.09% (inactive) and the cell number change amounted to 20.6%.
As to `Cc1ccc(N(CC(O)CN2CCCC2)S(=O)(=O)c2ccc(C)cc2)cc1` (configuration not stated), the “lipid storage change, negative = inhibition” value is -22.3% (inactive) and the cell number change was -13%.
On to `CCc1ccc(N(CC(=O)NC(C)(C)C)C(=O)CCC(=O)Nc2ccccn2)cc1`, for which the call was inactive and the cell number change turned out to be 19.3%.
In the case of `O=C(CCNC(=O)c1ccccc1)Nc1nc2ccccc2s1`, the Potency is 3.66 µM (active) and the cell number change was 12%.
Regarding `Cc1cc(NC(=O)CSc2nnc(-c3ccco3)n2C)no1`, the “lipid storage change, negative = inhibition” value was 5.6% (inactive) and the cell number change amounted to 17.5%.
Regarding `O=C1c2ccccc2C(=O)c2c(NCCCN(CCO)CCO)cccc21`, the cell number change is 7.53% and the lipid storage change, negative = inhibition is 13.2% [at 9.22 µM] (inactive).
`C[C@H](NC(=O)c1nc[nH]c1C(=O)N[C@@H](Cc1ccccc1)C(=O)OCc1ccccc1)c1ccccc1`: the “lipid storage change, negative = inhibition” value is -6.18% (inactive).
The same measure, in the same setting: in the case of `COc1ccc(CCNC(=O)C2CCN(c3nn4c(=O)cc(C)nc4s3)CC2)cc1OC` it was -13.5% (inactive).
As to `CC(=O)Nc1ccc2oc(-c3ccccc3)nc2c1`, the “lipid storage change, negative = inhibition” value is 10.5% (inactive) and the cell number change is 17.7%.
As for `O=C(Oc1ccc(N(C(=O)c2ccncc2)S(=O)(=O)c2ccc(F)cc2)cc1)c1ccncc1`, the “lipid storage change, negative = inhibition” value is 7.39% (inactive).
Consider `Cc1ccc(C)n1NC(=O)c1ccc(Cl)cc1Cl`, for which the “lipid storage change, negative = inhibition” value is 17.2% (inactive) and the cell number change is 0.742%.
With `COc1ccc(N2CCN(Cc3nc(N)nc(Nc4ccccc4OC)n3)CC2)cc1`, the “lipid storage change, negative = inhibition” value was 4.02% (inactive) and the cell number change was -16.4%.
Take `CCOc1ccc(-n2c(=O)cc(N3CCN(c4ccc(F)cc4)CC3)[nH]c2=O)cc1`: the compound was called inactive and the cell number change amounted to 10.6%.
Turning to `CCOC(=O)c1sc(NC(=O)CSc2n[nH]c(-c3ccccc3)n2)c(C#N)c1C`, the compound was classed as inactive.
As to `CN1C(=O)/C(=C/c2ccc(O)c([N+](=O)[O-])c2)N(C)C1=S`, the “lipid storage change, negative = inhibition” value was 3.49% (inactive) and the cell number change was 0.447%.
In the case of `COc1ccc(CNC(=O)C(C)n2nc(C)c3c(C)n(-c4ccccc4)nc3c2=O)c(OC)c1` (configuration not stated), the “lipid storage change, negative = inhibition” value was 6.4% (inactive) and the cell number change is 1.47%.
In the case of `CSC1=NC(NCCCO)c2c(sc3c2CC(C)(C)OC3)N1` (configuration not stated), the “lipid storage change, negative = inhibition” value was 21.6% (inactive) and the cell number change was -5.44%.
With `Cc1ccnc(NC(=O)c2ccc(Cl)s2)c1`, the call was inactive.
As to `Cc1ccc(CS(=O)Cc2ccc(C(=O)N3CCN(c4ccccn4)CC3)o2)cc1` (configuration not stated), the Potency is 7.31 µM (active).
In the case of `COc1ccc(OC2C(=O)N(Cc3ccc(F)cc3)C2c2ccc(OC)c(OC)c2)cc1` (configuration not stated), the “lipid storage change, negative = inhibition” value is 0.24% (inactive).
Consider `Cc1noc(C)c1COc1ccc(C(=O)NCCc2ccc(S(N)(=O)=O)cc2)cc1`, for which the “lipid storage change, negative = inhibition” value is 23% (inactive) and the cell number change is 9.63%.
Turning to `Cc1ccccc1-n1c(C)n[nH]c1=S`, the “lipid storage change, negative = inhibition” value is 3.14% (inactive) and the cell number change was determined as 1.24%.
Take `CCC(=O)N1CCN(c2ccccc2NC(=O)c2ccc(-c3cccc([N+](=O)[O-])c3)o2)CC1`: the outcome was inactive and the cell number change came to 8.53%.
The matching figures for `CCOC(=O)/C(C#N)=C/c1cc2cc(C)c(C)cc2nc1Cl`: “inactive” and -0.849%.
As for `CC(Oc1cc2oc(=O)c3c(c2cc1Cl)CCC3)C(=O)NCCN1CCOCC1` (configuration not stated), the “lipid storage change, negative = inhibition” value is -12.3% (inactive) and the cell number change amounted to 9.27%.
Turning to `CN(C)C(=O)Cn1cc(S(=O)(=O)Cc2ccccc2)c2ccccc21`, the Potency was 0.651 µM (active) and the cell number change was -2.09%.
On to `O=C(O)CSc1nnnn1C1CCCCC1`, for which the “lipid storage change, negative = inhibition” value was -2% (inactive) and the cell number change was found to be 12.8%.
